Measurements from PubChem BioAssay.
The source made the active and inactive calls.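 How the source made its calls: active means mean duplicate potentiation above the buffer control mean plus 5 SD of buffer wells; inactive means the rest.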

target: Potassium voltage-gated channel subfamily KQT member 2 (Rattus norvegicus) (UniProt O88943); test: KCNQ2 thallium flux enhancement – KCNQ2-CHO-K1 cells, selectivity assay for KCNQ1 potentiator project (AID 493009); conditions: FluxOR thallium flux fluorescence, at 10 µM; hits give high values, scaled: buffer 0, activator control 100;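 further: assay conditions were tuned for KCNQ1 rather than KCNQ2 modulators; signal is max minus min fluorescence divided by baseline after thallium stimulus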
Sequence (O88943 whole entry, looked up): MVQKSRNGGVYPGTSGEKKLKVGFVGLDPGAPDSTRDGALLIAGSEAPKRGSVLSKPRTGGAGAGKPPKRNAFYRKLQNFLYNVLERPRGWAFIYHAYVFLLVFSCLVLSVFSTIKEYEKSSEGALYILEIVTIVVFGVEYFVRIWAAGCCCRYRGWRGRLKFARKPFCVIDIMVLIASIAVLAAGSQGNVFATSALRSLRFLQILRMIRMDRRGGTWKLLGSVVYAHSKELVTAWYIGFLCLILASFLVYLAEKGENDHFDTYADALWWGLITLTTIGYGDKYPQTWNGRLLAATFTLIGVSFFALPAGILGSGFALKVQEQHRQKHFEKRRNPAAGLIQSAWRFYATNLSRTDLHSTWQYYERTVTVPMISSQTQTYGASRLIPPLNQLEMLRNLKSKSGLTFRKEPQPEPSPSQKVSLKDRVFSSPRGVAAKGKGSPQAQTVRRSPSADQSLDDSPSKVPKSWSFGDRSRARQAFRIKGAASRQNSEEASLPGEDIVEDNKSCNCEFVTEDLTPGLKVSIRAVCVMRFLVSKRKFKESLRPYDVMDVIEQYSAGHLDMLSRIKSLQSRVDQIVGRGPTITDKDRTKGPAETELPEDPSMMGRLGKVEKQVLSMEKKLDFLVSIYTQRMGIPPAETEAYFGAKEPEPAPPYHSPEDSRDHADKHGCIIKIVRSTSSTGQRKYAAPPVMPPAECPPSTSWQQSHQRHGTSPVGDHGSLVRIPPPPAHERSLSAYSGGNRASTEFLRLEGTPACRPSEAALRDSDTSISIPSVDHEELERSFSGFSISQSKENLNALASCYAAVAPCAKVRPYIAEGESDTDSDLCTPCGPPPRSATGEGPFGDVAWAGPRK

| SMILES | outcome | potentiation |
| --- | --- | --- |
| N#Cc1cn(CC(=O)NCC2CCCO2)c2ccccc12 (centres undefined) | inactive | – |
| CSc1nc(C)c2c(n1)N(c1ccc(C(C)C)cc1)CC2 | inactive | – |
| Cc1cc(C(=O)N/N=C/C=C/c2ccc3c(c2)OCO3)n[nH]1 | inactive | – |
| CC(C)(C)c1cc(C(=O)NNC(=O)c2ccc(Cl)cc2)no1 | – | 257% (active) |
| Cc1ccc(/C=C/C(=O)C2C(=O)c3ccccc3C2=O)cc1 | – | 206% (active) |
| COc1ccc(OCc2cc(C(=O)N(C)CC3CCCCO3)no2)c(Cl)c1 (centres undefined) | inactive | – |
| Oc1[nH]c2ccc(Br)cc2c1N=NC(=S)Nc1ccc(F)cc1 | – | 160% (active) |
| CC(C)CSC1=NSC2=NC(=O)/C(=C\c3ccccc3)C(=N)N12 | – | 204% (active) |
| Oc1c(Br)cc(Br)cc1/C=N/c1nc2c(s1)CCCC2 | inactive | – |
| CC(C)C(NC(=O)Nc1ccccc1)C(=O)Nc1cccc(S(=O)(=O)N(C)C)c1 (centres undefined) | – | 232% (active) |
| O=c1c2cc(Br)ccc2nc(-c2ccccc2)n1O | – | 314% (active) |
| O=C(CSc1nc2ccccc2[nH]1)N/N=C/c1ccncc1 | inactive | – |
| CCOC(=O)c1ccc(Nc2nc(N3CCOCC3)nc(N3CCOCC3)n2)cc1 | inactive | – |
| CN(C)CCCC1(O)c2ccccc2C=Cc2ccccc21 | inactive | – |
| O=C(Nc1cc([N+](=O)[O-])ccc1N1CCCC1)c1cccs1 | inactive | – |
| Oc1oc(-c2cccc3ccccc23)nc1/C=N/c1nccs1 | – | 164% (active) |
| COn1c(SCc2ccc(C)cc2C)nc2ccccc2c1=O | inactive | – |
| Cc1ccc(OCC(=O)NC(=S)Nc2ccc(Br)cn2)cc1 | inactive | – |
| Cc1ccccc1NC1=NC(=S)N(c2ccccc2)C12CCCCC2 | – | 156% (active) |
